Measured values taken from PubChem BioAssay AID485273 (Sanford-Burnham Center for Chemical Genomics, 2010).
Hit rate of the full screen: of about 330,000 compounds, about 1,500 (0.45%) were called active. No stated cut-off is given here; in the data, active means inhibition above about 45% (passing the limit was not always enough); inconclusive means no clear call, values can overlap the other calls. The sample as a whole holds a higher share of actives than the screen did.

The molecules below were run against Ubiquitin-conjugating enzyme E2 N (Homo sapiens) (UniProt P61088) (assay: UBC13 polyubiquitin chain formation inhibitors, primary screen, biochemical, TR-FRET, uHTS (AID 485273)). Details: at 20 µM, stronger effect = higher value.
Sequence of Ubiquitin-conjugating enzyme E2 N (Homo sapiens) (P61088 whole entry, looked up): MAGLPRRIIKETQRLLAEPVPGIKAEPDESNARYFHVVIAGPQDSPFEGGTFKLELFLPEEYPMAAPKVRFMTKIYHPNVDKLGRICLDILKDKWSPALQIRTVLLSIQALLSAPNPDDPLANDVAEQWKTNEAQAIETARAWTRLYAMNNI

SMILES	inhibition
CCOc1ccc(N(C(=O)c2snc(C(N)=O)c2N)C(C(=O)NCC2CCCO2)c2c[nH]c3ccccc23)cc1 (stereo not drawn)	89.4% (active)
Cc1cccc(-n2cnc(C(=O)Nc3cccnc3)c2)n1	-3.6% (inactive)
CC1(C)CC(=O)C(C2=NC(C)(C)Cc3ccccc32)=C(O)C1	-11% (inactive)
Cc1nc(N2CCN(c3ccccn3)CC2)c2c(C)c(C(=O)Nc3ccc(F)cc3)sc2n1	47.4% (active)
c1ccc(-c2ccc(OCCN3CCOCC3)cc2)cc1	7.7% (inactive)
O=C1OC(OC(=O)c2ccccc2Br)C(N2CCOCC2)=C1Cl (stereo not drawn)	15.6% (inactive)
O=C(CCc1c[nH]c2ccccc12)NCCOc1ccccc1	-4.4% (inactive)
CCN(CC)S(=O)(=O)c1ccc2[nH]c(=O)cc(C(=O)N(C)C3CCS(=O)(=O)C3)c2c1 (stereo not drawn)	-6.2% (inactive)
Cc1ccc2nc(Nc3ccccc3O)nc(-c3ccccc3)c2c1	0.7% (inactive)
COC(=O)Nc1ccc(S(=O)(=O)N(C)CC(F)(F)C(F)F)cc1	4.1% (inactive)
O=C(Nc1ccon1)c1nc[nH]c1C(=O)NCc1ccccc1	-4.8% (inactive)
Cc1c(CN2CCC(CO)(CCOc3ccccc3)CC2)[nH]c2ccc(Cl)cc12	72.1% (active)
Cc1nnc(SC(C)C(=O)Nc2ccc(S(=O)(=O)NC3CCCCC3)cc2)s1 (stereo not drawn)	-0.1% (inactive)
COc1ccc2sc(-c3ccc(S(C)(=O)=O)cc3)c(-c3ccc(C(N)=O)cc3)c2c1	38.5% (inactive)
CN(C)CC(O)COc1ccc(C(C)(C)c2ccc(OCC(O)CN(C)C)cc2)cc1 (stereo not drawn)	59.2% (active)
CCN1C(=NCc2ccc(OC)cc2)N[C@@H](CCc2ccccc2)[C@H](C(=O)NCc2ccc(OC)cc2)[C@H]1C	48.7% (active)
c1ccc(C[C@H]2CNCCN2CCC23CC4CC(CC(C4)C2)C3)cc1	55.8% (active)
Cc1ccc(C)c(NC(=O)C(c2ccccc2)N2CCN(CC(=O)NC3CC3)CC2)c1 (stereo not drawn)	2.6% (inactive)
CN(C)CCNC(=O)/C(=C/c1cccc([N+](=O)[O-])c1)NC(=O)c1ccccc1	11.7% (inactive)
Cc1ccccc1OCC(O)CN1CCN(c2ccccn2)CC1 (stereo not drawn)	0.6% (inactive)
O=C(N/N=C/c1ccccc1O)/C(=C/c1ccccc1)CCO	4.1% (inactive)
C#CCOCCOCCOCCNc1nc(N2CCN(C(=O)[C@H](C(C)C)n3cc(CCO)nn3)CC2)nc(N2CCN(C(=O)[C@H](C(C)C)n3cc(CCO)nn3)CC2)n1	-11.8% (inactive)
O=[N+]([O-])c1cccc(S(=O)(=O)NCc2ccccn2)c1	-12.9% (inactive)
CCOC(=O)[C@@H]1[C@H]2COc3cc(OC)ccc3[C@@H]2N2C(=O)N(c3cccc(C)c3)C(=O)[C@@]12C	-7.1% (inactive)

SMILES	inhibition
CCOC(=O)c1nnn(-c2nonc2OC)c1-c1ccccc1	1% (inactive)
CCCCCCCCCCOC(=O)Cn1c(COc2ccc(C)cc2)[n+](C)c2ccccc21	44.2% (inactive)
C#CCOCCOCCOCCNc1nc(N2CCN(C(=O)[C@H](CCC(=O)O)n3cc(C(N)CO)nn3)CC2)nc(N2CCN(C(=O)[C@H](Cc3ccc(O)cc3)n3cc(C(N)[C@H](C)CC)nn3)CC2)n1 (stereo partly drawn)	-1.7% (inactive)
CCN(CC)CCN(C(=O)c1cccc([N+](=O)[O-])c1)c1nc2ccc(OC)cc2s1	-0.4% (inactive)
COc1cccc(CNS(=O)(=O)c2cc3c(cc2C)n(C)c(=O)c(=O)n3C)c1	20% (inactive)
CC(=O)c1ccc(S(=O)(=O)Nc2ccc(C(=O)NCC(c3ccccc3)N(C)C)cc2)cc1 (stereo not drawn)	1.5% (inactive)
CC(Sc1nnnn1C1CCCCC1)C(=O)O (stereo not drawn)	-4.9% (inactive)
COc1ccc(C(=O)N(C)CC(O)c2ccccc2)cc1OC1CCN(C(C)=O)CC1 (stereo not drawn)	-0.4% (inactive)
COc1ccc(CNS(=O)(=O)c2ccc(NC(=O)N3CCCCC3)cc2)cc1	-9.2% (inactive)
O=C(NCCCN1CCOCC1)c1ccc2c(c1)N(Cc1cccc(F)c1)C(=O)c1ccccc1S2	13.3% (inactive)
CC(C)NC(=O)C(=O)NCCCOC(C)C	-2.8% (inactive)
O=c1cc(CO)oc(C(Nc2cccc(C(F)(F)F)c2)c2ccccn2)c1O (stereo not drawn)	97.1% (active)
C=CCn1c(SCc2ccc(Cl)c(Cl)c2)nnc1C(CO)NC(=O)c1ccc(OC)cc1 (stereo not drawn)	15.9% (inactive)
CCN1CCN(CCNC(=O)c2ccc(/C=C3/Sc4ccccc4N(Cc4cccc(C)c4)C3=O)cc2)CC1	50.8% (active)
COc1ccccc1C(=O)OCC(=O)NCCNC(=O)COC(=O)c1ccccc1OC	5.1% (inactive)
N/C(=N\OC(=O)CCc1ccccc1)c1ccc(Cl)cc1	3.8% (inactive)
CCOC(=O)CNC(=O)CN1C(=O)CCSc2ccccc21	8.8% (inactive)
CN(C(=O)CN(CCO)CC(=O)N(C)C(C)(C)Cc1ccccc1)C(C)(C)Cc1ccccc1	57.3% (active)
C#CCOCCOCCOCCNc1nc(N2CCN(C(=O)C([C@@H](C)CC)n3cc(C(N)COC(=O)C(F)(F)F)nn3)CC2)nc(N2CCN(C(=O)[C@H](CCCCN)n3cc(C(N)CC(C)C)nn3)CC2)n1 (stereo partly drawn)	108% (active)
Cc1cccc(C)c1OCC(O)CN1CCCCC1 (stereo not drawn)	11.2% (inactive)
COC(=O)[C@@H](Cc1ccccc1)NC(=O)NCCc1ccccc1	6.5% (inactive)
CCOc1ccc(-n2c(N)c(C(=O)NCC3CCCO3)sc2=S)cc1 (stereo not drawn)	3.2% (inactive)
CCN(CC)C(=O)N(CC)Cc1ccccc1	6.4% (inactive)
O=S(=O)(c1ccccc1)N1CN(Cc2ccc(F)cc2)c2nc3ccccc3nc21	-1.4% (inactive)

SMILES	inhibition
CN1CCN(CCCNC(=O)c2ccc(/C=C3\Oc4ccccc4N(Cc4ccc(Cl)cc4)C3=O)cc2)CC1	80.8% (active)
COc1ccc2sc(-c3ccc(S(C)(=O)=O)cc3)c(C#Cc3cncn3C)c2c1	47.1% (active)
CCN(CC(=O)NCc1cccs1)C(=O)c1ccccc1F	-3.4% (inactive)
CC1(C)Cc2ccccc2-c2nc(CN3CCOCC3)[nH]c(=O)c21	-5.3% (inactive)
CC1CN(C(=O)CCC(=O)NC2CCN(Cc3ccccc3)CC2)c2ccccc2O1 (stereo not drawn)	4.7% (inactive)
CCCCCn1c(=O)c(C(=O)OCC)c(Cl)c2ccccc21	5.7% (inactive)
COc1cccc(-c2ccc(SCC(=O)N3CCN(c4ccccc4)CC3)nn2)c1	-10.5% (inactive)
COc1ccc(/C=N\NC(=O)c2sc(N)nc2C)cc1OC	102% (active)
OC(CNCCc1ccc(Cl)cc1Cl)COc1ccccc1 (stereo not drawn)	23% (inactive)
O=C1CC(Cc2ccc(Cl)cc2)C(=O)N1c1cc(Cl)ccn1 (stereo not drawn)	0% (inactive)
COc1ccc(C(=O)C2CCCN(S(=O)(=O)c3cccc(C)c3)C2)c(C)c1 (stereo not drawn)	-4.5% (inactive)
O=C(CN1CCSCC1)N/N=C/c1ccc(Cl)cc1	-14.1% (inactive)
C#CCOCCOCCOCCNc1nc(N2CCN(C(=O)[C@H](Cc3ccc(O)cc3)n3cc(C(N)CC(C)C)nn3)CC2)nc(N2CCN(C(=O)[C@H](CCC(=O)O)n3cc(C(N)[C@H](C)CC)nn3)CC2)n1 (stereo partly drawn)	-7.8% (inactive)
CC[C@@H](C)[C@H](NC(=O)CCc1c(C)c2cc3c4c(oc3c(C)c2oc1=O)CCCC4)C(=O)O	2.9% (inactive)
COc1cccc(Cn2cnc3c([N+](=O)[O-])c(C)c(C)cc32)c1	60.4% (active)
CC(C)CC1(C(=O)NCc2ccccn2)C=CCN1C(=O)c1ccccc1 (stereo not drawn)	13% (inactive)
COc1ccccc1C(=O)N(C1=NC(C)CS1)c1ccc(Cl)cc1 (stereo not drawn)	1.5% (inactive)
Cc1cccc(-n2cnc(C(=O)NNC(=S)Nc3ccccc3)c2)n1	84.4% (active)
O=C(N/N=C/c1ccccn1)c1ccc(S(=O)(=O)N2CCCCCC2)cc1	-2.2% (inactive)
Cc1ccccc1C(CC(=O)c1cccs1)C(C#N)C#N (stereo not drawn)	4.5% (inactive)
Cn1c(C(=O)NCCc2ccsc2)cc2c(=O)n(C)c3ccccc3c21	20.8% (inactive)
Cc1ccc2c(C)c(C(=O)N3CCC(N4CCC(C(=O)NC5CC5)CC4)CC3)oc2c1	-16.4% (inactive)
CN(C)c1nc(-c2cccnc2)nc(-c2ccc(Cl)cc2)c1C#N	-0.5% (inactive)
CCc1ccc(NC(=O)N[C@H](C(=O)O)C(C)CC)cc1 (stereo partly drawn)	10% (inactive)

SMILES	inhibition
COc1cc(C(C(=O)NC2CCCC2)N(Cc2ccccc2)C(=O)c2snc(C(N)=O)c2N)ccc1O (stereo not drawn)	13.8% (inactive)
O=C(CCn1c(=O)oc2ccccc21)Nc1ccon1	-0.5% (inactive)
CCN1CCCC1CNC(=O)c1cc2c(=O)n(C)c3ccccc3c2n1C (stereo not drawn)	30.3% (inactive)
COc1ccc(C)cc1NC(=S)Nc1ccccc1SC	-7.3% (inactive)
c1ccc(-c2ccccc2OCCN2CCCCC2)cc1	5.8% (inactive)
Cc1ccc(Oc2cc(NC(=O)CCCn3nc(C)c([N+](=O)[O-])c3C)cc([N+](=O)[O-])c2)cc1	-3.8% (inactive)
O=C(OCC1O[C@@H](OC(=O)c2cc(O)c(O)c(O)c2)[C@@H](OC(=O)c2cc(O)c(O)c(O)c2)[C@@H](OC(=O)c2cc(O)c(O)c(O)c2)[C@@H]1OC(=O)c1cc(O)c(O)c(O)c1)c1cc(O)c(O)c(O)c1 (stereo partly drawn)	138% (active)
CC1(C)NC(=O)N(CC(=O)Nc2cc(C(F)(F)F)cc(C(F)(F)F)c2)C1=O	0.4% (inactive)
COc1c(O)cc2oc(-c3ccc(O)c(O)c3)cc(=O)c2c1O	-3.7% (inactive)
CCN(CC)CCC(c1cc(OC)c(OC)c(OC)c1)c1c(OC)cc(OC)c2c(-c3ccccc3)cc(=O)oc12 (stereo not drawn)	50.2% (active)
CN(C(=O)COC(=O)c1cc(=O)[nH]c2ccccc12)C1CCCCC1	5.6% (inactive)
COC(=O)c1ccc(CSc2ccc3nnc(-c4ccccc4)n3n2)o1	14.2% (inactive)
O=C(/C=C/c1cccc([N+](=O)[O-])c1)OCC(=O)N1CCOCC1	-13.5% (inactive)
COc1cc(CNCc2ccc(OC)c3ccccc23)cc(OC)c1OC	5.5% (inactive)
Cc1ccc(N(C(=O)Cc2cccs2)C(C(=O)NCC2CCCO2)c2ccncc2)cc1 (stereo not drawn)	-4.7% (inactive)
COc1ccc(C(=O)Nc2ccc(-n3nncc3C(C)(C)C)cc2)cc1	-4.8% (inactive)
CCOC(=O)c1ccc(Nc2cc3ccccc3c(=O)[nH]2)cc1	-38.5% (inactive)
Cc1cc(C)c(SCCc2ccncc2)c(C)c1	5.6% (inactive)
CCOC(=O)[C@H]1[C@H]2COc3cc(OC)ccc3[C@@H]2N2C(=O)N(c3ccc(Br)cc3)C(=O)[C@@]12C	-15% (inactive)
CN(C)C(=O)c1ccc2c(c1)C1C3CCC(C3)C1C(c1ccccc1)N2 (stereo not drawn)	-13.6% (inactive)
COc1ccccc1C(=O)NC(CCSC)C(=O)NNC(=O)c1csc(N2CCOCC2)n1 (stereo not drawn)	4.2% (inactive)
